This note sets out measurements from article PMC9911399, “Two distinct binding modes provide the RNA-binding protein RbFox with extraordinary sequence specificity”.

T1: RBFOX1 RRM (Homo sapiens, UniProt Q9NWB1 109-208)
T1 sequence: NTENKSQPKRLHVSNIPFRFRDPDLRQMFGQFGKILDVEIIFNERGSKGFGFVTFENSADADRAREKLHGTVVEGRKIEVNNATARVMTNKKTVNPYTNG

B1: AGCGAAA (DNA:RNA)
RNA: GGGAGACCGGAAUUCAGAUUGUCCAGCGAAAUUAAAUCCCGUCGUAGCCACCA
DNA 1: CAATCTGAATTCCGGTCTCCC
DNA 2: TGGTGGCTACGACGGGATT
B2: UUUUUGU (DNA:RNA)
RNA: GGGAGACCGGAAUUCAGAUUGUCCUUUUUGUUUAAAUCCCGUCGUAGCCACCA
DNA 1: CAATCTGAATTCCGGTCTCCC
DNA 2: TGGTGGCTACGACGGGATT
B3: UCGUCCC (DNA:RNA)
RNA: B2 RNA with U26C, U27G, U29C, G30C, U31C
DNA 1: CAATCTGAATTCCGGTCTCCC
DNA 2: TGGTGGCTACGACGGGATT
B4: ACAGACA (DNA:RNA)
RNA: B1 RNA with G26C, C27A, A30C
DNA 1: CAATCTGAATTCCGGTCTCCC
DNA 2: TGGTGGCTACGACGGGATT
B5: UCACUAC (DNA:RNA)
RNA: B2 RNA with U26C, U27A, U28C, G30A, U31C
DNA 1: CAATCTGAATTCCGGTCTCCC
DNA 2: TGGTGGCTACGACGGGATT
B6: GGCAAAG (DNA:RNA)
RNA: B1 RNA with A25G, G28A, A31G
DNA 1: CAATCTGAATTCCGGTCTCCC
DNA 2: TGGTGGCTACGACGGGATT
B7: UGGAAUG (DNA:RNA)
RNA: B1 RNA with A25U, C27G, G28A, A30U, A31G
DNA 1: CAATCTGAATTCCGGTCTCCC
DNA 2: TGGTGGCTACGACGGGATT
B8: UGGAGAU (DNA:RNA)
RNA: B1 RNA with A25U, C27G, G28A, A29G, A31U
DNA 1: CAATCTGAATTCCGGTCTCCC
DNA 2: TGGTGGCTACGACGGGATT
B9: UGGAGAG (DNA:RNA)
RNA: B1 RNA with A25U, C27G, G28A, A29G, A31G
DNA 1: CAATCTGAATTCCGGTCTCCC
DNA 2: TGGTGGCTACGACGGGATT
B10: UGGAUCC (DNA:RNA)
RNA: B2 RNA with U26G, U27G, U28A, G30C, U31C
DNA 1: CAATCTGAATTCCGGTCTCCC
DNA 2: TGGTGGCTACGACGGGATT
B11: UGUCUUG (DNA:RNA)
RNA: B2 RNA with U26G, U28C, G30U, U31G
DNA 1: CAATCTGAATTCCGGTCTCCC
DNA 2: TGGTGGCTACGACGGGATT
B12: UGUUGUC (DNA:RNA)
RNA: B2 RNA with U26G, U29G, G30U, U31C
DNA 1: CAATCTGAATTCCGGTCTCCC
DNA 2: TGGTGGCTACGACGGGATT
B13: UGUCGUC (DNA:RNA)
RNA: B2 RNA with U26G, U28C, U29G, G30U, U31C
DNA 1: CAATCTGAATTCCGGTCTCCC
DNA 2: TGGTGGCTACGACGGGATT
B14: UGGAGAA (DNA:RNA)
RNA: B1 RNA with A25U, C27G, G28A, A29G
DNA 1: CAATCTGAATTCCGGTCTCCC
DNA 2: TGGTGGCTACGACGGGATT
B15: UGGAUCU (DNA:RNA)
RNA: B2 RNA with U26G, U27G, U28A, G30C
DNA 1: CAATCTGAATTCCGGTCTCCC
DNA 2: TGGTGGCTACGACGGGATT
B16: UGGAUCG (DNA:RNA)
RNA: B2 RNA with U26G, U27G, U28A, G30C, U31G
DNA 1: CAATCTGAATTCCGGTCTCCC
DNA 2: TGGTGGCTACGACGGGATT
B17: UGUCGUG (DNA:RNA)
RNA: B2 RNA with U26G, U28C, U29G, G30U, U31G
DNA 1: CAATCTGAATTCCGGTCTCCC
DNA 2: TGGTGGCTACGACGGGATT
B18: UGGAGUG (DNA:RNA)
RNA: B1 RNA with A25U, C27G, G28A, A29G, A30U, A31G
DNA 1: CAATCTGAATTCCGGTCTCCC
DNA 2: TGGTGGCTACGACGGGATT
B19: CAGAAAA (DNA:RNA)
RNA: B1 RNA with A25C, G26A, C27G, G28A
DNA 1: CAATCTGAATTCCGGTCTCCC
DNA 2: TGGTGGCTACGACGGGATT
B20: UGGGUAG (DNA:RNA)
RNA: B1 RNA with A25U, C27G, A29U, A31G
DNA 1: CAATCTGAATTCCGGTCTCCC
DNA 2: TGGTGGCTACGACGGGATT

Where a chain is given by its changes, count along the chain named. Whole data set: some 16,000 sequences, median “ka relative to ugcaugu” near 0.0091, cut for the highest 2% near 0.032. For the sample, the highest values were picked, then their nearest neighbours and some sequences at random.

For this test, the target named is T1, RBFOX1 RRM. The experiment in a line: EMSA; HiTS-Eq, 1 nM pool, 10 min; buffer printed only for the single-RNA assays: 10 mM Tris pH 7.5, 150 mM NaCl, 3.4 mM EDTA, 0.001% NP-40, 30 C. The following applies: tags: His6 N-terminal (pET28a); label: 5' 32P. The method in brief:
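These values rest on relative association constants, computed from read-count changes of each RNA species versus the control reaction and normalised to the cognate motif. Reads came from free RNA recovered by 8% native PAGE after purified RbFox RRM (wild type or mutant) at increasing concentrations was equilibrated for 10 min in 50 µL with 1 nM of a 5′-radiolabelled pool with 7 randomized nucleotides and DNA-annealed flanks.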
For orientation: Mobility shift assays separate free from complexed probe on a gel.
Take B1: the binding signal is 0.0048 KA relative to UGCAUGU.
Consider B2, for which the binding signal was 0.0281 KA relative to UGCAUGU.
With B3 the figure was 0.00735 KA relative to UGCAUGU; with B4, 0.00018 KA relative to UGCAUGU; with B5, 0.000713 KA relative to UGCAUGU.
With B6 the figure was 0.00447 KA relative to UGCAUGU; with B7, 0.0953 KA relative to UGCAUGU.
Turning to B8, the binding signal is 0.0283 KA relative to UGCAUGU.
With B9 the figure was 0.0249 KA relative to UGCAUGU; with B10, 0.0229 KA relative to UGCAUGU; with B11, 0.0447 KA relative to UGCAUGU.
With B12 the figure was 0.0242 KA relative to UGCAUGU.
With B13 the figure was 0.0214 KA relative to UGCAUGU.
On to B14, for which the binding signal is 0.0194 KA relative to UGCAUGU.
With B15 the figure was 0.0236 KA relative to UGCAUGU.
With B16 the figure was 0.0333 KA relative to UGCAUGU.
In the case of B17 it was 0.0277 KA relative to UGCAUGU.
As for B18, the binding signal was 0.0323 KA relative to UGCAUGU.
As to B19, the binding signal was 0.000855 KA relative to UGCAUGU.
As for B20, the binding signal is 0.0258 KA relative to UGCAUGU.
